Compound activity deposited in PubChem by several laboratories.
This is a sample that favours compounds with a hit; in the whole collection about 1.9% have one here.
Ba/F3 V617F tox: reduced viability of JAK2V617F-dependent Ba/F3 cells, primary screen, JAK2V617F inhibitor project, cell-based, Ba/F3 EpoR-JAK2V617F, luminescence; ATP luminescence; inhibition, % at 5.6 µM; hit rate 1.1% among 220,000;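 active = inhibition above the campaign mean plus 3 SD over all tested compounds, cut at about 24% in these data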;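 also: cytokine-independent growth of Ba/F3 cells driven by EpoR plus mutant JAK2; 0% = DMSO-treated cells and 100% = JAK inhibitor I control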
BaF3 parental: parental Ba/F3 cell viability inhibition, counter-screen for JAK2V617F inhibitor project, murine pro-B, CellTiter-Glo luminescence | inhibition, % at 5.6 µM | CellTiter-Glo ATP luminescence | hit rate 1.1% among 220,000;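 active = inhibition above a per-campaign cutoff, the mean inhibition of all tested compounds plus 3 SD, cut at about 27% in these data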;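 also: 0% = DMSO wells and 100% = JAK Inhibitor I control wells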
KLF5 inhibitor: KLF5 expression inhibitors, primary screen, DLD-1 cells, luminescence | DLD-1 KLF5 promoter-luciferase reporter | inhibition, % at 5 µM | hit rate 0.23% among 290,000;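 active = inhibition above a per-plate limit of that plate's mean compound inhibition plus 3 SD, cut at about 60% in these data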;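 also: 0% = DMSO wells and 100% = LY294002 at 200 µM; higher means less KLF5 promoter-driven luciferase light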
APP transl inh: inhibitors of APP translation via 5'UTR reporter, primary screen, APP 5'UTR luciferase, SH-SY5Y cells. hit rate 0.82% among 190,000. inhibition, % at 2 µM. SH-SY5Y APP 5'UTR-luciferase reporter, luminescence;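 active = inhibition above a set limit, derived from the sample mean plus 3 SD, cut at about 45% in these data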
IEC-6 cytotox: cytotoxicity in IEC-6 intestinal epithelial cells, primary screen, cytotoxicity control for KLF5 inhibitor project, cell-based, luminescence; IEC-6 cytotoxicity, luminescence viability; inhibition, % at 5 µM; hit rate 0.78% among 290,000; in the data active = inhibition above about 22%;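 also: 0% = plate median of test compound wells and 100% = cytotoxic reference compound wells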
Active calls of the source: *; x = not tested or not shown.

SMILES | Ba/F3 V617F tox | BaF3 parental | KLF5 inhibitor | APP transl inh | IEC-6 cytotox
CCCn1c(=O)c2ccccc2n2c(SCC(=O)N3CCc4ccccc4C3)nnc12 | 1 | 8 | 0 | 61* | 2
C=C(C)COc1ccc(-c2[nH]ncc2-c2ccccc2OC)c(O)c1 | -2 | 2 | -7 | -7 | 0
COc1ccc(C(=O)NC2CC2)cc1OC1CCN(Cc2ccccc2O)CC1 | x | x | -16 | x | 3
CNC(=O)COC(=O)c1ccccc1C(=O)c1ccc(Cl)c([N+](=O)[O-])c1 | 4 | 4 | -4 | 54* | -2
O=C(CSc1n[nH]c(=O)n1C1CC1)c1ccc(F)cc1 | 2 | 2 | -19 | x | -4
CCn1c2c(c(=N)c3c1CCC3)CCCC2 | 30* | 50* | -14 | x | 0
CC(C)c1ccc2c(c1)CCC1C(C)(CN)CCCC21C (centres undefined) | 96* | 79* | -19 | x | -2
CCCCCCCN1C2=NCCCN2c2ccccc21 | 5 | 9 | -16 | -5 | 1
Cc1onc(-c2ccccc2Cl)c1C(=O)OCN1C(=O)c2ccccc2C1=O | 4 | 95* | -30 | -1 | 6
O=C(NC(=Nc1ccccc1)N1CCOCC1)Nc1ccccc1 | 1 | 96* | -12 | -17 | 0
O=C(Nc1ccc2oc(-c3ccncc3)nc2c1)c1ccccc1 | -3 | 0 | -32 | -1 | -2
Cc1ccccc1-n1c2nc(=O)n(C)c(=O)c-2cc2ccccc21 | 1 | 1 | -20 | x | 2
O=C(CC(=O)c1ccccc1O)c1ccc(F)cc1 | -3 | 1 | -74 | -30 | 1
Cc1cccc(NC(=O)c2ccc(C3SCC(=O)N3CCc3ccccc3)cc2)c1C (centres undefined) | 3 | 8 | -78 | 25 | 3
CCCCNC(=O)N1CCN(C(=O)C2CCCO2)CC1 (centres undefined) | 1 | 10 | -2 | -6 | -5
Cn1cccc1/C=N/NC(=O)c1cc(-c2cccs2)nc2ccccc12 | -2 | 3 | -20 | 47* | 0
COc1ccccc1/C=N/NC(=O)c1c(-c2ccccc2)noc1C | x | x | -7 | x | -1
CN(CC(=O)Nc1c(Cl)cccc1Cl)C(=O)Cc1ccc(S(=O)(=O)N2CCOCC2)s1 | x | x | -13 | x | 3
CCCCCc1nc2c(c3c1CCCC3)CCCC2 | -4 | 1 | -40 | x | -2
CCN1CCN(C(=S)Nc2ccc(Cl)cc2)CC1 | 25* | 35* | 14 | -5 | -1
CCCOc1ccccc1-c1nc2c([nH]1)c(=O)[nH]c(=O)n2C | 4 | 9 | -8 | -5 | -3
O=C(Nc1cccc(C(F)(F)F)c1)c1ccc2nc(-c3ccco3)c(-c3ccco3)nc2c1 | 3 | 49* | 1 | -12 | -1
Cc1cc(=O)[nH]c(SCC(=O)/C=C2\N(C)c3ccccc3C2(C)C)n1 | 67* | 62* | -8 | 6 | 5
CN=c1scc(-c2ccccc2F)n1/N=C(\C)c1cccnc1 | 6 | 38* | -56 | -186 | 3
Cc1oc(-c2cccs2)nc1CS(=O)CC(=O)NCCc1ccccc1 (centres undefined) | -2 | 8 | -39 | 3 | 0
SMILES | Ba/F3 V617F tox | BaF3 parental | KLF5 inhibitor | APP transl inh | IEC-6 cytotox
COC(=O)Cn1nc(-c2ccccc2)c2ccccc21 | -2 | 1 | -12 | -4 | -3
Cc1ccc2c(c1)N(CC(=O)Nc1c(C)cccc1C)C(=O)c1cccnc1O2 | x | x | -21 | x | 0
Cc1ccc2nc(C)c(C(=O)NN=C3CCCCCC3)n2c1 | -1 | 2 | -9 | 84* | 9
CCN1/C(=C/c2cccc[n+]2C)Sc2ccc(OC)cc21 | x | x | -4 | x | 10
CC(/C=N/NC(=O)c1cc(-c2ccc(Cl)cc2)nc2ccccc12)=C\c1ccco1 | 3 | 5 | -3 | -2 | 10
CCOc1cc(/C=N/NC(N)=S)cc(Br)c1OCc1ccccc1C | 11 | 28* | 11 | -19 | 3
CCC(=O)Nc1cc(-c2nnc(OC)c3ccccc23)ccc1N1CCOCC1 | -1 | 10 | -20 | -4 | 0
Nc1nc(Nc2cccc3ccccc23)nc(C2CCCC2=O)n1 (centres undefined) | 2 | 3 | 0 | -6 | -2
O=C1CC(c2ccccc2)Cc2nc3ncnn3cc21 (centres undefined) | 77* | 80* | 53 | 4 | 5
CC(=O)Nc1ncc(Cc2cccc(Cl)c2)s1 | 34* | 28* | 2 | 13 | -1
O=[N+]([O-])c1cc(-c2ncccn2)c([N+](=O)[O-])s1 | 4 | 2 | 2 | 76* | 5
CCc1ccc(S(=O)(=O)/N=C2\C=C(Nc3cccc(C(=O)O)c3)C(=O)c3ccccc32)cc1 | x | x | -41 | x | 3
CCCC(=O)Nc1ccc(C(=O)NNC(=O)COc2ccc(Br)c(C)c2)cc1 | 2 | 0 | -21 | 50* | 6
CCOc1cc(/C=N/N=C(\N)c2nonc2N)cc(Br)c1OCc1cccc2ccccc12 | 5 | 5 | -18 | -24 | 5
Cn1c(=O)c2[nH]c(COc3ccc(C(C)(C)C)cc3)nc2n(C)c1=O | 26* | 48* | -4 | x | 8
CCc1ccc(N(CC(=O)Nc2ccc(NC(C)=O)cc2)S(=O)(=O)c2ccccc2)cc1 | 1 | 4 | 6 | 11 | 1
O=[N+]([O-])c1ccc2[nH]c3nc4ccccc4nc3c2c1 | 36* | 43* | -13 | x | 9
CS(=O)(=O)N(CC(=O)Nc1ccc(S(=O)(=O)N2CCCC2)cc1)c1cccc(F)c1 | 2 | 3 | -9 | x | -2
N#CC(C#N)=C(Nc1ccc(F)cc1)SCc1cccc(F)c1 | 55* | 67* | 34 | 4 | 34*
O=C(N/N=C\c1c(O)ccc2ccccc12)c1ccc(O)cc1 | x | x | 53 | x | 0
O=S(=O)(c1ccccc1)N1CCN(c2ncnc3scc(-c4ccccc4)c23)CC1 | x | x | 17 | x | 6
CC(=O)c1cc2c(cc1NS(=O)(=O)c1ccc3c(c1)OCCO3)OCO2 | -1 | 4 | -4 | 1 | -4
O=C(NNC(=O)C1CCC(C(=O)NNC(=O)c2cccs2)CC1)c1cccs1 (centres undefined) | -4 | -2 | -23 | -17 | -1
COc1ccccc1NC(=O)CSc1n[nH]c(-c2ccccn2)n1 | x | x | -6 | x | 1
N#Cc1c(SCC(=O)Nc2nccs2)sc2c(O)cc(=O)[nH]c12 | x | x | -9 | x | -4
CC(C)(C)c1cnnn1-c1cccc([N+](=O)[O-])c1 | 0 | 7 | -4 | -2 | -1
CCOC(=O)CSc1nc2ccc(N3CCOCC3)cc2c(=O)n1Cc1ccccc1 | 0 | 6 | -17 | 78* | 1
N=c1c2c(n(Cc3ccccc3)c3c1CCC3)CCC2 | 62* | 60* | 25 | -10 | 4
